The record followed here is PubChem BioAssay AID493188 (National Center for Advancing Translational Sciences (NCATS), 2011).

For the test, the target named is Galactokinase (Homo sapiens) (UniProt P51570). The test is described as follows: Confirmation Assay for Inhibitors of Human Galactokinase (GALK): SAR round 2. The text has this:
NIH Molecular Libraries Probe Production Centers Network [MLPCN] NIH Chemical Genomics Center [NCGC] MLPCN Grant: R03 MH085689-01 Assay Submitter (PI): Kent Lai (University of Utah School of Medicine, 50 N Mario Capecchi Drive, Salt Lake City, UT 84132) NCGC Assay Overview Inherited deficiency of galactose-1-phosphate uridyltransferase (GALT) can result in a potentially lethal disorder called Classic Galactosemia (OMIM 230400). Several lines of evidence indicate that an elevated level of galactose-1-phosphate (gal-1-p), the product of galactokinase (GALK), is a major, if not sole, pathogenic mechanism in patients with classic galactosemia. Therefore, finding inhibitors of GALK is a potential novel therapy for this inherent metabolic disease and is the long term goal of this project. Active compounds observed in the qHTS GALK assay (AID: 1868) were cherry picked and re-screened for validation. […]
NCGC Assay Protocol Summary: Three uL/well of ATP-buffer solution (35 uM ATP, 20mM HEPES pH8.0, 5 mM MgCl2, 60 mM NaCl, 1 mM DTT, 0.01% BSA final concentration) was dispensed into 1536-well, assay plates (Greiner, solid white medium-binding plates) with Aurora Discovery BioRAPTR Flying Reagent Dispenser (FRD; Beckton-Dickenson). […] Luminescence was detected with the ViewLux plate reader (Perkin Elmer, Waltham, MA) after 2 min incubation using a 1 sec exposure time and 2x binning.

Inconclusive results are not listed. Calls of active or inactive are those of the source. Calls come from the whole dose curve; as a rule, active = well fitted inhibition curve with a large enough effect; inconclusive = small, poorly fitted or top-dose-only effect; inactive = flat fitted curve, though single readings scatter.

Chain of Galactokinase (Homo sapiens) (P51570 whole entry, looked up): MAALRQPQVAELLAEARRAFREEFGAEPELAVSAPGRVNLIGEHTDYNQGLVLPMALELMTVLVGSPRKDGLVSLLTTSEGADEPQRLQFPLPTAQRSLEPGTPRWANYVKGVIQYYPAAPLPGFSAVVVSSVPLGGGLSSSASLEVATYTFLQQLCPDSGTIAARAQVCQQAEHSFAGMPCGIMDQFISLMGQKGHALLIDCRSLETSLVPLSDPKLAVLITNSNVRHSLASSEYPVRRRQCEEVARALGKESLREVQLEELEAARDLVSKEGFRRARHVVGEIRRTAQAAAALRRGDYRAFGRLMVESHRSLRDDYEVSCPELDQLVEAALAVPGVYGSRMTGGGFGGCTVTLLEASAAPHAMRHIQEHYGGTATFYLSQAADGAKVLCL

In the case of `CC(=O)OCOCC(=O)OCO[P+](=O)C(OCOC(C)=O)c1cc([N+](=O)[O-])ccc1Oc1ccc(Br)cc1` (stereo unspecified), the result was inactive.
